# Screens as filed in PubChem BioAssay.
# Shown are actives, neighbours in structure and some others; about 6.9% of the full set was active somewhere.
# MCF10A rerep: inducers of DNA re-replication in MCF 10A breast cells. MCF 10A DNA re-replication, Hoechst nuclear intensity, 48 h. Potency, µM (titrated, usually from 46.1 µM), inactives show top-dose activity, positive = re-replication, actives largely listed as activators. hit rate 2.9% among 350,000. AID 624296; further: potency means the concentration at half of the fitted maximal effect; % of control where 0% means no effect; nearly all actives have a fitted effect of over 50% in size
# Vif-APOBEC3F blk: inhibitors of Vif-A3F interaction; Potency, µM (series often up to 46.1 µM), without a hit: top-dose activity, negative = active; hit rate 0.2% among 390,000; AID 602313; HeLa A3F-eYFP + Vif (tagged APOBEC3F with the HIV-1 protein that degrades it), YFP fluorescence increase; further: potency means the concentration at half of the fitted maximal effect; % of control where 0% means no effect; nearly all actives have a fitted effect of over 65% in size
#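 HeLa cells stably expressing Vif plus C-terminally eYFP-tagged A3F were seeded, incubated overnight at 37 deg C, dosed with compound, incubated overnight again at 37 deg C. Yellow fluorescence (Ex 488/Em 500-530) reported blocked Vif-mediated A3F-eYFP degradation.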
# Giardia kill: Giardia lamblia killing; AID 540267; activity change, % at 7.66 µM, hits read low; hit rate 0.15% among 340,000; Giardia lamblia trophozoite viability; in the data active means activity change below about -80%; inconclusive means between about -30% and that limit;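 further: parasites exposed to compound for two days anaerobically before the ATP read; on the % scale 0 is the no-effect control and ±100 the full control effect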
#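 Viability, read as ATP luminescence: trophozoites at 100 cells/well, compound added, 48 hrs anaerobic at 37 deg C, then 15-30 min room-temperature development before reading.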
# IL-1B inflam inh: inhibitors of inflammasome signaling (IL-1 beta secretion); THP-1 LPS/ATP IL-1B secretion, AlphaLISA, 16 h; active compounds read low; activity change, % at 57.5 µM; hit rate 4.7% among 360,000; in the data active means activity change below about -50%; inconclusive means mostly about -30% to -49%; further: on the % scale 0 is the no-effect control and ±100 the full control effect
#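 Secreted IL-1B measured by AlphaLISA bead assay after 16 h compound exposure of THP-1 cells; compounds (final up to 57.5 uM) added 1 h before LPS (250 ng/mL) and ATP (1.25 mM) stimulation; lower signal means less secretion.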
# SW480 rerep: inducers of DNA re-replication in SW480 colon cancer cells; SW480 DNA re-replication, Hoechst DNA content imaging, 48 h; Potency, µM (highest dose often 46.1 µM), for inactives: top-dose re-replication activation, actives largely listed as activators; hit rate 1.8% among 340,000; AID 624297; further: potency means the concentration at half of the fitted maximal effect; % of control where 0% means no effect; nearly all actives have a fitted effect of over 55% in size
#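 First, 250 cells per well were seeded. Next, compound or vehicle (23 nL) was pinned in, plates sat 48 hr at 37 C. Finally Hoechst was added for 40 min before fluorescence scanning.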
# Vif-A3G inh: Vif-A3G binding inhibition | AID 602310 | HeLa A3G-eYFP + Vif (tagged APOBEC3G with the HIV-1 protein that degrades it), YFP fluorescence, overnight | hit rate 0.076% among 410,000 | Potency, µM (top dose mostly 46.1 µM), inactives show at the top dose activity, negative = active, hits mostly inhibitors; further: potency means the concentration at half of the fitted maximal effect; on the % scale 0 is the no-effect control and ±100 the full control effect; nearly all actives have a fitted effect of over 60% in size
# Target sequence (Q9HC16 whole entry, looked up): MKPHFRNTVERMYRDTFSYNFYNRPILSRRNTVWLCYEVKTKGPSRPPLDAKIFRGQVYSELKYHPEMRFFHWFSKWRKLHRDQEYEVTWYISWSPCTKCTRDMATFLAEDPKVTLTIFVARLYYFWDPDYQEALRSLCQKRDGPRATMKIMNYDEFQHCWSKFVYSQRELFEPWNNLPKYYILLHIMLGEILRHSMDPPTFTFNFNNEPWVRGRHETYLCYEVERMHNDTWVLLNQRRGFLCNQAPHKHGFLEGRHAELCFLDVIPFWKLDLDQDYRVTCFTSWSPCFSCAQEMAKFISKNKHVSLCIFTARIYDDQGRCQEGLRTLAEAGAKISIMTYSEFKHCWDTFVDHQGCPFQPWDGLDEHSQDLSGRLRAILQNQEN
#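 Read-out is eYFP fluorescence (Ex 488/Em 500-530) from Vif-expressing HeLa A3G-eYFP cells; more signal means A3G escaped Vif-mediated degradation. Cells plated overnight, compound pinned in, incubated overnight at 37 deg C.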
# * marks the source's active call; other numbers are inactive results; ? = inconclusive; · = no result given; [ ] = remark or other dose. Unless noted, the call rests on the fitted dose curve; in most records, active means well fitted curve in the direction sought with a large enough effect; inconclusive means small, poorly fitted or top-dose-only effect, or another doubt; inactive means no such curve, though single readings can be large; an effect the other way counts as inactive or inconclusive.
SMILES,MCF10A rerep,Vif-APOBEC3F blk,Giardia kill,IL-1B inflam inh,SW480 rerep,Vif-A3G inh
N#Cc1ccc(CSc2nnc(-c3c[nH]c4ccccc34)n2-c2ccccc2)cc1,-6.4%,2.0%,1.9,-67.1*,?,-3.5%
Cc1coc2cc3oc(=O)c(CCC(=O)NCCCn4ccnc4)c(C)c3cc12,5.7%,1.7%,?,-17.8,-5.1%,1.0%
CCN(CC)c1nn2c(=O)c(C(=O)NCc3ccc(F)cc3)cnc2s1,·,4.5%,·,·,·,3.4%
O=[N+]([O-])c1ccc(/C=N/n2c(CO)nc3ccccc32)s1,13.6%,-14.5%,-106.1*,-3.5,3.26µM*,?
CCN(Cc1ccccc1)C(=O)CCc1c(C)nc2c(c(C)nn2-c2ccc(C)c(C)c2)c1C,·,-6.5%,·,·,·,-5.0%
CCOc1cc(-c2cc(-c3ccc(C)o3)nc(N)c2C#N)ccc1O,?,-4.0%,-2.4,-17.3,?,-35.4%
CS(=O)(=O)Nc1cccc(NC(=O)C2Cc3c(-c4cccc(F)c4)ccnc3O2)c1 (configuration not stated),·,·,·,-10.3,·,?
Cc1ccc(S(=O)(=O)NCCC(=O)Nc2nccs2)cc1,-2.0%,19.2%,-10.8,-64.3*,-1.5%,0.0%
Cc1ccc2cccc(NC(=O)c3ccc(-c4ccc(Cl)cc4Cl)o3)c2n1,·,-2.4%,·,·,·,-1.1%
Cc1ccc(S(=O)(=O)Nc2cccc3c2O[C@H](CN(C)Cc2ccc(-c4ccccc4)cc2)[C@@H](C)CN([C@H](C)CO)C3=O)cc1,?,-3.3%,-7.3,-73.7*,?,-10.9%
Fc1ccccc1-c1nc(NC2CCCC2)c2ccccc2n1,16.0%,11.2%,9.9,-53.3*,-5.7%,2.1%
CC1=C(C(=O)OCc2ccccc2)C(c2ccc(N(C)C)cc2)NC(=O)N1 (configuration not stated),?,-5.1%,-5.1,-60.1*,?,-1.1%
COc1cc(C(=O)NNC(=S)NC(=O)c2ccc(F)cc2)cc(OC)c1OC,23.1µM*,4.1%,-6.2,83.5,?,?
Cc1csc(NC(=O)c2cc3c(s2)CCCCC3)n1,16.4µM*,5.0%,?,-63.0*,11.7%,-16.0%
CNC(=O)c1cc2c(=O)n3cc(C)ccc3nc2n(C(C)C)c1=N,7.08µM*,2.6%,-21.4,-3.4,?,2.8%
CC(C)(C)NC(=O)C(c1ccc(-c2ccccc2)cc1)N(C[C@H]1CC[C@@H]([C@@H]2CC[C@H](CO)O2)O1)C(=O)c1ccccc1F (some centres not stated),28.9%,-4.0%,8.0,-63.3*,?,2.7%
COc1cc2ccccc2cc1C(=O)NCC(c1cccs1)N(C)C (configuration not stated),?,0.6%,-15.5,-75.5*,-12.7%,-1.9%
O=C(/C=C/c1ccc(Cl)c([N+](=O)[O-])c1)Nc1ccc(NC(=O)c2ccco2)cc1,15.4%,0.3%,-7.0,-4.5,3.7%,-2.3%
COc1ccc([C@H]2CC(=O)C=C(c3cccc(Cl)c3)C2)cc1OC,6.1%,-1.0%,-10.0,-66.0*,-3.4%[9.22 µM],-5.7%
CN(C(=O)COc1ccccc1C(=O)Nc1ccccc1)c1ccccc1,·,·,·,·,·,-2.8%
CC(C)Oc1ccccc1C1CC(=O)Nc2cc3c(cc21)OCO3 (configuration not stated),0.517µM*,-7.4%,-15.7,-3.5,?,?
Cc1cc(NC(=O)c2ccco2)cc(-c2nc3cc(Cl)ccc3o2)c1O,·,11.2µM*,·,·,·,?
O=C(Nc1c2c(nn1-c1ccc(Cl)cc1)CS(=O)(=O)C2)c1ccccc1F,·,-2.3%,·,·,·,-1.9%
CC(=O)N(C(C)=O)c1nc(-c2ccccc2)cn1/N=C/c1ccccc1,11.6µM*,3.0%,6.9,?,-3.1%,-22.0%
Oc1ccc2[nH]ccc2c1,17.0%,0.0%,-8.2,-3.8,8.2µM*,4.5%
CN1C2C=C3C(C#N)=C(N)C(C#N)(C#N)C(c4ccc(Br)cc4)C3C1CC2 (configuration not stated),3.5%,0.4%,1.5,-101.1*,2.2%,-10.5%
O=S(=O)(Cc1cc(Cl)nc(-c2ccncc2)n1)c1ccccc1,?,2.5%,-18.3,-97.5*,?,-7.6%
